Screening results (PubChem)
MsrA inhibitor – inhibits bovine methionine sulfoxide reductase A; inhibition, % at 15.5 µM; purified bovine MsrA, absorbance read-out; 0.75% of 360,000 active;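 note: 0% = vehicle wells with enzyme and 100% = reference inhibitor wells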
p-CIP stab down – p/CIP protein destabilization | Q05BA5 | F442A p/CIP-EGFP cells, EGFP fluorescence, 16 h | decrease of EGFP signal, % at 10 µM | 0.01% of 290,000 active | AID 1984;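 active = EGFP signal decrease of at least 30% at 10 µM or well 3 SD below plate mean, unless failing retest; inactive = the rest, including hits failing retest or dose response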
Target sequence (Q05BA5 1-1403): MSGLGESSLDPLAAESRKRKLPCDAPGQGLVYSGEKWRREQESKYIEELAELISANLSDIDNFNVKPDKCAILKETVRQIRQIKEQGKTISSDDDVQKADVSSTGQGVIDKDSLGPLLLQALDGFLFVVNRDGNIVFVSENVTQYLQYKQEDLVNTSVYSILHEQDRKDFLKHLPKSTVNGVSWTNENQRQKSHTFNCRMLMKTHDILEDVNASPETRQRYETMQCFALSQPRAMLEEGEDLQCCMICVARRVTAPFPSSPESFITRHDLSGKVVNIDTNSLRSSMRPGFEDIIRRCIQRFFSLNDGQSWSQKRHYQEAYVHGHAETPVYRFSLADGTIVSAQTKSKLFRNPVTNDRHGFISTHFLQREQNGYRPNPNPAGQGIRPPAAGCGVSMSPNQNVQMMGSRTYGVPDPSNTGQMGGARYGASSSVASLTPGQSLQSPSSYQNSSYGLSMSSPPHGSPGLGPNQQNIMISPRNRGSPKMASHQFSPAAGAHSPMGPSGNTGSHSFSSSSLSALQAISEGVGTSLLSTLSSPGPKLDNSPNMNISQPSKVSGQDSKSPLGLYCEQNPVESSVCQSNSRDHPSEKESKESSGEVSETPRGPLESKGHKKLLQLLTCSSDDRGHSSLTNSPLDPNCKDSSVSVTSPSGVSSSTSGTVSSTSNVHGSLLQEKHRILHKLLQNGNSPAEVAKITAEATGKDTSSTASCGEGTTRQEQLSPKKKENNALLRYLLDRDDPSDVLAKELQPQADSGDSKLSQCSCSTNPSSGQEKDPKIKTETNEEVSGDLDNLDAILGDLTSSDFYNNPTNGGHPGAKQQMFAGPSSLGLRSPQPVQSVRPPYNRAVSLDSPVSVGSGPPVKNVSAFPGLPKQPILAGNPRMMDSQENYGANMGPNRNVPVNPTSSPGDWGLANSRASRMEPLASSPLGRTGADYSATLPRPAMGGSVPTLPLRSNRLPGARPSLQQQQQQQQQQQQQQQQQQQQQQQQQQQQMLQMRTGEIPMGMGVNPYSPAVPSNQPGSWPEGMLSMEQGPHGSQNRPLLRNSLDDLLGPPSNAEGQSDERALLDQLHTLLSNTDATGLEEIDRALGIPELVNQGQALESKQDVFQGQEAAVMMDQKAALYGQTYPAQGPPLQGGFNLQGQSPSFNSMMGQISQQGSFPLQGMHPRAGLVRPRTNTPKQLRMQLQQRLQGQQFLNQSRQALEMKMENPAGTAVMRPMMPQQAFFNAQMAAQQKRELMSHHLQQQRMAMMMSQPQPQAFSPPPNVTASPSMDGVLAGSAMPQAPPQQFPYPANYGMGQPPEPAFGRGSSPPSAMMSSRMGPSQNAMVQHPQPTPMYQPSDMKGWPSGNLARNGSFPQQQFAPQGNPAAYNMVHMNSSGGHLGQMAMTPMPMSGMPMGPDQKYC
14-3-3 Bad inh – disrupts binding of bovine 14-3-3 zeta to phospho-Bad peptide; P63103; TR-FRET 14-3-3zeta/Dy647-pBad peptide displacement, 1 h; inhibition, % at 21.7 µM; 0.71% of 220,000 active; AID 781;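 active = inhibition above about 70%, limit read from the data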;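 note: 0% = full 14-3-3 plus peptide FRET controls and 100% = background without 14-3-3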
MsrA act – activates bovine MsrA enzyme. activation, % at 10.6 µM. purified bovine MsrA, absorbance read-out. 0.3% of 360,000 active; in the data active = activation above about 7.5%;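 note: 0% = vehicle and 100% = reference activator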
MsrA activ conf – confirmation of bovine methionine sulfoxide reductase A activators. shares compounds with MsrA act. purified bovine MsrA, absorbance read-out. activation, % at 10.6 µM. 12% of 1,000 active. AID 602270; in the data active = activation above about 4%;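 note: enzyme coupled to thioredoxin and thioredoxin reductase with NADPH; 0% = vehicle wells and 100% = reference activator wells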
MsrA conf – confirmation of bovine MsrA inhibitors; shares compounds with MsrA inhibitor; purified bovine MsrA, absorbance read-out; inhibition, % at 15.5 µM; 41% of 2,300 active; AID 651822;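 note: coupled to thioredoxin reductase with NADPH and selenocystamine and DMSO as substrate; 0% = vehicle only and 100% = full effect of reference inhibitor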
* = called active by the depositor; x = no result shown. A selection: hits, their analogues and other compounds. The true share with any hit is near 1.4%. Cut-off read from the data, not from the text of the source, unless noted: active = inhibition above about 4.5%; inactive = the rest.

SMILES	MsrA inhibitor	p-CIP stab down	14-3-3 Bad inh	MsrA act	others
C=C(COC(C)=O)CC1CC(O)[C@]2(C)OC3CC4OC5C[C@]6(C)O[C@]7(C)CCC8OC9C[C@]%10(C)OC%11C(C)=CC(=O)OC%11CC%10OC9C[C@@H](C)C8OC7CC6O[C@]5(C)C/C=C\C4OC3CC2O1 (some centres undefined)	x	-6	-2	9.7*
COc1ccc(C=C2C(=O)NC(=S)NC2=O)cc1OC	0	x	x	-2
CCOC(=O)c1c(NC(=O)C(c2ccccc2)c2ccccc2)sc2c1C1CCN2CC1	2	-5	79*	-2
O=C1CC[C@@]2(O)[C@H]3Cc4ccc(O)c5c4[C@@]2(CCN3CC2CC2)C1O5 (some centres undefined)	0	x	x	x
O=C(Nc1ccccc1)N1Cc2cc(Br)ccc2-n2nncc2C1	-2	x	x	x
COc1ccc(-c2cc(=NCCC(=O)O)c3cc(C)ccc3o2)cc1	4.8*	0	10	-5	MsrA conf=4.6*
COc1ccc(-c2cc(=Nc3ccccc3)c3cc(C)ccc3o2)cc1	1	-19	-1	-3
O=[N+]([O-])c1ccc(NCCCN2CCOCC2)nc1	4.6*	-4	x	-10
Cc1ccc(-n2c(O)c(C=NCCN3CCOCC3)c(=O)[nH]c2=O)cc1	0	-24	-11	-4
COC(=O)C1=CO[C@@H](C)[C@@H]2CN(CCc3c[nH]c4ccccc34)CC[C@H]12	0	x	x	-3
C[C@]12CCC3C(CC[C@H]4C[C@@H](O)CC[C@]34C)C1=CC[C@@H]2O (some centres undefined)	-2	x	x	-1
Fc1ccc2c(c1)nnn2C1CCN(Cc2nnnn2C2CCCCC2)CC1	1	-16	80*	1
O=C(c1ccc(Cl)cc1)C1CCCN(Cc2ccc3nonc3c2)C1 (centres undefined)	-1	-13	-5	-5
O=C(NN=Cc1ccc(N(CCCl)CCCl)cc1Cl)c1cccnc1	2	x	x	-3
c1ccc2c(c1)-c1cccc3cccc-2c13	0	x	x	1
COc1cccc(N2CCN(Cc3ccc(Cl)cc3)CC2)c1	x	-6	34	1
COC(=O)C1=C(c2ccc(OC(F)(F)F)cc2)C[C@@H]2CC[C@H]1N2C(=O)NCCOc1ccc(OC)cc1	10.0*	x	x	-1
Cc1ccc(C(=O)NCCN2CCC3(CC2)C(=O)NCN3c2ccccc2)cc1	0	x	x	x
CC=C(CC)C1(CCC)C(=O)NC(=S)NC1=O	0	x	x	-2
O=C(N/N=C/c1c(O)n(Cc2ccccc2)c(=O)[nH]c1=O)c1ccccc1O	4.6*	-14	-2	-8
N#C/C(=C\c1ccc(O)cc1)C(=O)O (tested in a mixture with another compound)	4.7*	x	x	-2	MsrA conf=2
COc1cccc(N(C(C)=O)C2=NCCCS2)c1	0	-6	x	-3
Cc1nc2cc(F)ccc2n1C1CCN(Cc2nnnn2CCc2ccccc2)CC1	0	-10	80*	-5
COc1ccc(Cn2c(O)c(/C=N/NC(=O)c3ccncc3)c(=O)[nH]c2=O)cc1	4	10	-25	-6
CCOc1cc(C=C2C(=O)NC(=S)NC2=O)ccc1O	4.8*	x	x	-6	MsrA conf=2
SMILES	MsrA inhibitor	p-CIP stab down	14-3-3 Bad inh	MsrA act	others
O=C(NN=Cc1ccc(N(CCCl)CCCl)cc1)c1cc(=O)[nH]c(=O)[nH]1	4	x	x	1
CC[n+]1c(-c2ccccc2)c2cc(N)ccc2c2ccc(N)cc21	44*	x	x	9.2*	MsrA activ conf=3;MsrA conf=49*
O=C(CCN1CCOCC1)NCC(=O)Nc1ccc(Br)cc1C(=O)c1ccccc1	-1	-3	5	7.8*	MsrA activ conf=2
Cc1ccc(-n2c(O)c(C=NCCN3CCNCC3)c(=O)[nH]c2=S)cc1	4.6*	-18	x	-2
COc1ccc(CC(=O)N(C)C2CCCN(Cc3ccccc3F)C2)cc1OC (centres undefined)	0	7	x	-11
N#Cc1ccc2nc(-c3ccc(CN4CCC(n5c(=O)[nH]c6cc(Cl)ccc65)CC4)cc3)c(-c3ccccc3)nc2c1	1	x	x	x
Cc1ccc(N2CCN(CCc3ccccc3)CC2)cc1	x	-12	83*	-3
CC1=CC2/C=C(\C)CCC(O)C(O)/C=C/C(=O)C23C(=O)NC(CC(C)C)C3C1C (centres undefined)	x	-1	7	-1
COc1cc2c(c(OC)c1OC)-c1ccc(C(=O)O)cc1[C@@H](NC(C)=O)CC2	-1	x	x	19*	MsrA activ conf=-1
Cc1noc(C)c1CC(=O)N1CCCC(N2CCN(c3ccccc3F)CC2)C1 (centres undefined)	0	0	x	-3
COc1ccc(Cn2c(O)c(/C=N/NC(=O)c3ccccc3)c(=O)[nH]c2=O)cc1	4.5*	-21	-5	-8
O=C(Cc1cc(=O)oc2cc(O)ccc12)NN=Cc1ccc(N(CCCl)CCCl)cc1	7.3*	x	x	-9	MsrA conf=6.1*
CN1CC[C@@H]2CN[C@H](c3ccccc3Br)C[C@@H]21	-1	x	x	x
COc1cccc(N2CCN(Cc3cccc(Cl)c3)CC2)c1	x	6	80*	-3
CCOC(=O)C1=C(N)Oc2cc(C)oc(=O)c2C12C(=O)N1c3c(cccc32)C(C)=CC1(C)C (centres undefined)	0	-17	1	-1
O=C(NCCN1CCC2(CC1)C(=O)NCN2c1ccccc1)c1ccccc1C(F)(F)F	0	x	x	x
CCn1nc(-c2cccs2)nc2c(=O)n(C)c(=O)nc1-2	x	-14	-5	59*
O=C(N/N=C/c1c(O)n(Cc2ccc(F)cc2)c(=O)[nH]c1=O)c1ccccc1O	4	-6	-9	-7
CCOC(=O)c1c(NC(=O)c2c(N)n(CCCOC)c3nc4ccccc4nc23)sc2c1CCCC2	-1	-41	1	-4
COc1cc2c(c(OC)c1O)-c1ccc(OC)c(=O)cc1C(NC(=O)C(F)(F)F)CC2 (centres undefined)	4	x	x	-11
COc1ccc(C2=NS(=O)(=O)N(C)C(C(=O)N3CCC4(CC3)OCCO4)=C2)cc1OC	2	-6	x	-3
COc1ccc(CC(=O)C2C(=O)N(C)c3ccccc32)cc1OC (centres undefined)	4.9*	x	x	-10	MsrA conf=2
C/C1=C\[C@@H](C)C/C=C/[C@H]2[C@@H]3O[C@]3(C)[C@@H](C)[C@H]3[C@H](Cc4c[nH]c5ccccc45)NC(=O)[C@]32C(=O)/C=C/C(=O)[C@@H]1O	x	-4	7	8.1*
Cc1cc(N(CCCl)CCCl)ccc1C=NNC(=O)c1cccnc1	5.3*	x	x	-13	MsrA conf=4
CCOC(=O)C1=C(N)Oc2cc(C)oc(=O)c2C12C(=O)N1c3c(cccc32)C(C)CC1(C)C (centres undefined)	x	-9	70*	0
COc1cc(/C=C/[N+](=O)[O-])ccc1O	5.5*	0	8	-8	MsrA conf=4.7*
c1ccc2c(c1)[IH]c1ccccc1-2	85*	x	x	-10
O=C(NCCN1CCOCC1)c1ccc(Cl)nc1	0	-8	-2	-4
